Results reported in PubChem BioAssay (NCI).
About 79,000 compounds went through this panel and 15% of them were active in at least one assay; those are over-represented in the sample as a whole. A number with no mark means an inactive call. Calls of active or inactive are those of the source. Rule as the data show it: active = growth inhibition above about 70%; inactive = the rest.

experiment: NCI Yeast Anticancer Drug Screen. Data for the bub3 strain (AID 167); conditions: S. cerevisiae bub3 mutant strain, at 50.0 µM, hits give high values
Method: Growth inhibition of yeast strains with defined genetic alterations is measured as a screen for potential anti-cancer activity. Selected strains with alterations in DNA damage repair or cell cycle control were exposed to compounds and growth inhibition was measured relative to vehicle treated controls. The strain used in this assay is bub3

Question: With `COC(=O)/C=C\C(C#N)(C#N)N=Cc1ccsc1` as the compound, how does the growth inhibition read?
Answer: 74% (active)

Question: For `N#CC1(C#N)C2CCCCC23OC(=N)C1(C#N)C(c1ccco1)O3` (stereo not given), which growth inhibition is on record?
Answer: -41.5%

Question: Which growth inhibition does the source give for `C=C(C)C(=O)OC1CC2(C)OC(=CC2=O)C(C)CC2OC(=O)C(=C)C12` (stereo not given) here?
Answer: 33.5%

Question: With `Cc1ccc(NC(=O)/C(=N\NC(N)=O)c2c(O)c3ccccc3[nH]c2=O)cc1` as the compound, how does the growth inhibition read?
Answer: -3.05%

Question: With `O=C(O)CCNC(=O)c1ccccc1` as the compound, how does the growth inhibition read?
Answer: 7.95%

Question: With `CN(C)c1ccc(/C=N/n2c(-c3ccccc3)nc3ccccc3c2=O)cc1` as the compound, how does the growth inhibition read?
Answer: 50.8%

Question: Which growth inhibition does the source give for `CC1C2(C)OC(=N)C(C#N)(C(c3cccc([N+](=O)[O-])c3)O2)C1(C#N)C#N` (stereo not given) here?
Answer: -10.4%

Question: Which growth inhibition does the source give for `O=c1c2ccccc2nc(-c2ccccc2)n1/N=C/c1ccccc1[N+](=O)[O-]` here?
Answer: 18.4%

Question: Which growth inhibition does the source give for `N#C/C=C1\C=CC(O)C(O)C1OC1OC(CO)C(O)C(O)C1O` (stereo not given) here?
Answer: 12.9%

Question: Which growth inhibition does the source give for `Clc1c(Cl)c(Cl)c2nn(C3CCCO3)nc2c1Cl` (stereo not given) here?
Answer: 12.1%

Question: For `CCCCC1C(=O)N(c2ccc(S(=O)(=O)Nc3ccccn3)cc2)N(c2ccc(O)c(C(=O)O)c2)C1=O` (stereo not given), which growth inhibition is on record?
Answer: 34.6%

Question: Which growth inhibition does the source give for `Cc1ccc(F)cc1NC(=O)O/N=C(\Cl)C(C)C` here?
Answer: 4.85%

Question: Which growth inhibition does the source give for `Cc1ccc(/C=N/Nc2ccccn2)s1` here?
Answer: -11.2%

Question: For `C[C@]12CC[C@@H]3c4ccc(OS(N)(=O)=O)cc4CC[C@H]3[C@@H]1CCC2=O`, which growth inhibition is on record?
Answer: 5.6%

Question: Which growth inhibition does the source give for `N#CC1(C#N)N[C@@H](c2ccsc2)[C@H]2C(=O)N(c3ccccc3)C(=O)[C@H]21` here?
Answer: -6.95%

Question: Which growth inhibition does the source give for `CC1CC(=O)N(N(C)C)C2(C#N)C(=O)N=C(N)C12C#N` (stereo not given) here?
Answer: -4%

Question: Which growth inhibition does the source give for `O=C1c2c(O)cc(O)cc2OC(c2ccc(O)c(O)c2)C1O` (stereo not given) here?
Answer: -9.05%

Question: With `NC(N)=Nc1ccc(CC(N)C(=O)O)cc1` (stereo not given) as the compound, how does the growth inhibition read?
Answer: -3.8%

Question: Which growth inhibition does the source give for `NNc1[nH]c(=S)[nH]c1C(N)=O` here?
Answer: -22.1%

Question: With `CCCCCCCCCC(O)CC(=O)c1c(O)cccc1O` (stereo not given) as the compound, how does the growth inhibition read?
Answer: 82.1% (active)

Question: For `C[C@@H]1CC[C@H]2C(C)(C)[C@H]3C[C@@]12CC[C@@]3(C)O`, which growth inhibition is on record?
Answer: 11.8%

Question: With `C=C1CCN(c2ccccc2)C1=O` as the compound, how does the growth inhibition read?
Answer: -5.05%

Question: For `C=C1CC2(C)CCC(OC(=O)C3(C)OC3C)C(C)(OC(C)=O)C2CC1=C(C)C` (stereo not given), which growth inhibition is on record?
Answer: -4.85%

Question: For `O=S(=O)(O)c1cc(O)c2c(O)cc(S(=O)(=O)O)cc2c1`, which growth inhibition is on record?
Answer: -8.1%

Question: With `COC(=O)/C(=N\NC(=S)NN)C(C(=O)OC)C(=O)C(=O)Nc1cccc(C(F)(F)F)c1` (stereo not given) as the compound, how does the growth inhibition read?
Answer: -9.25%

Question: Which growth inhibition does the source give for `CCCCCC(O)(CCCCC)CCCCCCCCC1=C(O)c2ccccc2C(=O)C1=O` here?
Answer: 1%

Question: For `O=C(/C=C(\[O-])c1ccccc1)CCCCCCC(=O)/C=C(\[O-])c1ccccc1.O=C(/C=C(\[O-])c1ccccc1)CCCCCCC(=O)/C=C(\[O-])c1ccccc1.O=C(/C=C(\[O-])c1ccccc1)CCCCCCC(=O)/C=C(\[O-])c1ccccc1.[Y+3].[Y+3]`, which growth inhibition is on record?
Answer: 15.4%

Question: For `CCC(C)C1(O)OC2CC3(C)OC(=CC3=O)/C(C)=C\C3OC(=O)C1(C)C32` (stereo not given), which growth inhibition is on record?
Answer: -20.1%

Question: For `COC(=O)C(C(=O)C(=O)NC1Nc2ccc(C)cc2S1)c1nc2ccc(Cl)cc2[nH]c1=O` (stereo not given), which growth inhibition is on record?
Answer: 13.2%

Question: For `C/C=C1\NC(=O)[C@H]2CSSCCC=C[C@H](CC(=O)N[C@H](C(C)C)C(=O)N2)OC(=O)[C@H](C(C)C)NC1=O`, which growth inhibition is on record?
Answer: 58.4%

Question: With `Cc1ccc(NC2=N/C(=C/c3ccccc3)C(Cl)=N2)cc1` as the compound, how does the growth inhibition read?
Answer: 14.3%

Question: For `O=C1c2ccccc2-c2c1c1ccccc1c(=O)n2-c1cccnc1`, which growth inhibition is on record?
Answer: 6%

Question: With `O=C1c2cccnc2-c2nccc3ccnc1c23` as the compound, how does the growth inhibition read?
Answer: 57.5%

Question: For `COC(=O)C(=O)C(C(=O)C(=O)Nc1ccccc1OC)c1nc2ccc([N+](=O)[O-])cc2[nH]c1=O` (stereo not given), which growth inhibition is on record?
Answer: 36.1%

Question: With `C=C1C(=O)O[C@@H]2C[C@@]3(C)CC(=O)C=C(C)[C@@H]3C[C@H]12` as the compound, how does the growth inhibition read?
Answer: 15.8%

Question: Which growth inhibition does the source give for `CCOC(=O)c1cc(C)nc2c1c(=O)n(-c1ccccc1)c(=O)n2CCCCN1CCN(c2ncccn2)CC1` here?
Answer: -16.9%

Question: With `COc1ccc2cc1Oc1ccc(cc1)CC1c3cc(OC)c(cc3CCN1C)Oc1c(OC)c(OC)cc3c1C(C2)N(C)CC3` (stereo not given) as the compound, how does the growth inhibition read?
Answer: 5.25%

Question: For `COc1cc(C)c2c(c1C=O)Oc1c(c(C)c(O)c3c1C(O)OC3=O)OC2=O` (stereo not given), which growth inhibition is on record?
Answer: -4.85%

Question: With `CC(=O)C(C(C)=O)c1ccccc1` as the compound, how does the growth inhibition read?
Answer: 4.05%

Question: With `CC(C)=CCc1cc(C2COc3cc4c(c(O)c3C2=O)C=CC(C)(C)O4)c(O)cc1O` (stereo not given) as the compound, how does the growth inhibition read?
Answer: 91.6% (active)
